PGE2 EP2 inh = human EP2 receptor antagonists, primary screen, TR-FRET cAMP, C6 glioma cells; C6 glioma cells expressing human EP2; cells stimulated with saturating PGE2; hit rate 0.52% among 260,000; inhibition, % at 25 µM; AID 1422, 2008; Prostaglandin E2 receptor EP2 subtype (Homo sapiens), P43116;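 active = percent inhibition above 40 after rounding to a whole number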;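 note: rat C6 glioma host cells with rolipram phosphodiesterase inhibitor present; the protocol text gives 20 µM as final concentration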
Target sequence (P43116 whole entry, looked up): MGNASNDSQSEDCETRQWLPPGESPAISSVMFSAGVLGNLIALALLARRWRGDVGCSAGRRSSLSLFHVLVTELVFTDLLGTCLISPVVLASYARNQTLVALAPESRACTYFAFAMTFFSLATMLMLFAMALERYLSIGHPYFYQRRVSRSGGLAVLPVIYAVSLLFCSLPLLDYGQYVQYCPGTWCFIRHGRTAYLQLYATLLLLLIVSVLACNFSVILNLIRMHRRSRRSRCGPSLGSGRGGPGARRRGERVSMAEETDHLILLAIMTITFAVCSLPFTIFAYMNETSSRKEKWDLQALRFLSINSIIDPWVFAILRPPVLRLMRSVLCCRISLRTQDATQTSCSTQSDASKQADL
Arbovirus anti = antivirals against arbovirus infection, primary screen, cell-based, full library, 10K replicate subset. arbovirus infection cell-based antiviral screen. inhibition, % at 10 µM. hit rate 0.37% among 200,000; in the data active = inhibition above about 30%
p97 inhibitor = inhibitors of human p97 ATPase, primary screen, biochemical | Transitional endoplasmic reticulum ATPase (Homo sapiens), P55072 | recombinant p97 ATPase, Kinase-Glo ATP luminescence, 3 h | inhibition, % at 8 µM | hit rate 0.42% among 220,000 | AID 1481, 2009; in the data active = inhibition above about 15%
EP2 modulator = EP2 receptor modulators, cAMP readout, primary screen, cell-based, HTRF cAMP, PGE2 stimulation; EP2-expressing cells, cAMP HTRF FRET, PGE2 co-stimulation; induction, % at 25 µM; hit rate 0.83% among 260,000; AID 940, 2007;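 active = compounds whose cAMP rise, as percent of the full-agonist control response, exceeds 60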;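 note: rat C6 glioma line stably carrying human EP2 under a CMV promoter; the protocol text gives 20 µM as final concentration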
Hck-Nef inh = inhibitors of Nef-activated human Hck kinase, primary screen, biochemical, Z-Lyte FRET, 384-well, Hck-YEEI. inhibition, % at 20 µM. AID 463187, 2010. Recombinant Hck-YEEI plus Nef, Z-Lyte FRET kinase assay. hit rate 0.68% among 220,000;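 active = Hck-Nef kinase inhibition above about 50%, limit read from the data; inactive = inhibition below that limit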
Numbers stand for hits; i = inactive; nt = not tested or not shown; + = active, no number; ! = a repeat was not active. Compounds with a hit are over-represented: about 2.4% of the library has one in this group of screens.

SMILES	PGE2 EP2 inh	Arbovirus anti	p97 inhibitor	EP2 modulator	Hck-Nef inh
O=[N+]([O-])c1ccc2c(c1)Cc1cc(N=Cc3ccc4c(c3)OCO4)ccc1-2	50.8	nt	nt	i	nt
Clc1cccc(Cl)c1C(Nc1nncs1)Nc1nncs1	52	nt	nt	i	nt
NC(=O)CSc1nnc2c(n1)[nH]c1ccc(F)cc12	i	nt	nt	i	nt
O=C(O)C1CCCN(C(=O)NCc2ccccc2)C1 (stereo unspecified)	i	i	i	i	i
O=C(CSc1nc2ccccc2c2nc3ccccc3n12)NCc1ccco1	i	i	i	i	81.6
N=C(N)SCCc1ccccn1	44!	nt	nt	i	nt
Oc1ccc2ccccc2c1CN(Cc1c(O)ccc2ccccc12)C1CCCCC1	55	nt	nt	i	nt
CC(=O)N(c1nc(CCl)cs1)c1ccc(C)cc1C	i	i	i	62	i
CCc1cc2cc3c(cc2nc1SCC(=O)Nc1cc(OC)cc(OC)c1)OCO3	i	nt	nt	69	nt
COc1ccc([C@@H]2CN(C(=O)C3CCCC3)C[C@H]2C(=O)Nc2nccs2)cc1	i	nt	nt	i	nt
COc1ccccc1-c1ocnc1C(=O)Nc1ccc(N2CCCCC2C)c(C(N)=O)c1 (stereo unspecified)	i	nt	nt	i	nt
Clc1ccc2c(c1)c1cc(Cl)ccc1n2CN1CCOCC1	i	i	i	64	i
Fc1ccc(-c2nc3ccc(Cl)cn3c2NCC2CCCO2)cc1 (stereo unspecified)	i	nt	nt	i	nt
O=C(CCN1C(=O)/C(=C/c2ccc3c(c2)OCO3)SC1=S)Nc1ccccc1Cl	i	nt	nt	i	nt
COc1ccc(-c2nn(-c3ccccc3)cc2C2CC(c3cccs3)=NN2C(=O)CCC(=O)O)cc1 (stereo unspecified)	i	nt	i	i	i
CCCOC(=O)Cn1cnc2sc(-c3ccccc3)cc2c1=O	i	nt	nt	i	nt
O=C(c1ncoc1-c1cccs1)N1CCN(c2nc3ccccc3s2)CC1	i	nt	nt	i	nt
CCOc1cc(C2C3=C(CCCC3=O)NC3=C2C(=O)CCC3)cc(Cl)c1OCC	i	nt	nt	i	nt
CCC(C)(C)n1nnnc1C(c1ccc(C(F)(F)F)cc1)N1CCC(C)CC1 (stereo unspecified)	i	nt	nt	77	nt
O=C(c1cc2ccccc2oc1=O)N(Cc1ccc(Cl)cc1)C1CCCC1	i	nt	nt	i	nt
CC1CN(c2ccc([N+](=O)[O-])cc2C#N)CC(C)O1 (stereo unspecified)	i	i	i	i	i
Cc1cc(-n2c(=O)c(C#N)cc3c(=O)n4ccccc4nc32)no1	i	i	i	i	+
NC1=N[C@@H](c2ccc(Cl)cc2)N(c2ccc(S(N)(=O)=O)cc2)C(N)=N1	47	nt	nt	i	nt
COC1=CC(=O)C(O)=C/C1=C\C=C\c1ccccc1	111	nt	nt	i	nt
Cc1nc(SCC(=O)Nc2ccc(F)cc2)nc2c1CCCC2	54	nt	nt	i	nt
SMILES	PGE2 EP2 inh	Arbovirus anti	p97 inhibitor	EP2 modulator	Hck-Nef inh
Clc1ccc(C(c2nnnn2C2CCCC2)N2CCc3ccccc3C2)cc1 (stereo unspecified)	i	nt	nt	i	nt
O=C1CCCc2ccccc2N1Cc1ccccc1	i	i	i	i	i
C#CCSc1ncc(S(=O)(=O)c2ccccc2)c(=O)[nH]1	i	30	i	i	i
CN(CC(=O)Nc1ccccc1Sc1ccccc1)C1CCCCC1	i	i	i	64.1	i
O=C1N=c2ccccc2=C1c1sc(NS(=O)(=O)c2ccccc2)nc1O	i	i	i	i	i
O=C1c2cccc3c([N+](=O)[O-])ccc(c23)C(=O)N1c1nccs1	55.5	i	i	i	i
COc1ccc(C2(NC(=O)c3cc(-c4c(C)nn(C)c4C)n[nH]3)CCCC2)cc1	i	nt	nt	i	nt
COC(=O)CCCCCN1C(=O)/C(=C/c2ccc(OC)cc2)SC1=S	i	nt	nt	i	nt
COc1cccc(-c2cc(C(=O)Nn3cnnc3)c3ccccc3n2)c1	i	38	i	i	i
COCCN1C=C(C(=O)OC)C(c2ccc(OC)c(OC)c2)C(C(=O)OC)=C1	i	i	i	i	i
N/C(=N\c1nc(CSc2nnnn2-c2ccccc2)cc(=O)[nH]1)Nc1ccccc1	i	i	i	i	i
Cc1ccccc1-n1c(=O)c(C#N)cc2c(=O)n3ccccc3nc21	i	i	i	i	+
O=C(CCN1C(=O)C2CCCCC2C1=O)N1CCC(c2ncncc2-c2ccncc2)CC1 (stereo unspecified)	nt	nt	nt	i	nt
CCc1n(CC(O)COc2ccccc2)c2ccccc2[n+]1C (stereo unspecified)	i	nt	nt	i	nt
O=CNCC(=O)NCCc1ccc(Cl)cc1	i	37	i	i	i
Cc1ccc2c(=O)c(C(=O)NCCN3CCOCC3)c[nH]c2c1	i	nt	nt	i	nt
COc1cc(C)c(C2C(C#N)=C(N)Oc3n[nH]c(C)c32)cc1C(C)C (stereo unspecified)	i	nt	nt	i	nt
COc1cc([N+](=O)[O-])ccc1NC(=O)CC1SC(=Nc2ccc(F)cc2)N(CCC2=CCCCC2)C1=O (stereo unspecified)	i	48	i	i	i
O=C(NCc1nc(-c2ccccc2)no1)c1ccnc2ccc(Cl)cc12	i	nt	nt	i	nt
COc1cc2ncnc(NCc3ccccc3C)c2cc1OC	i	i	i	i	i
O=C(O)c1ccc(COc2ccc3ccccc3c2/C=C2/NC(=O)N(Cc3ccc(F)cc3)C2=O)cc1	i	48	i	i	i
O=C1c2ccccc2C(=O)N1C1(C(=O)NC2(C(=O)O)CCCC2)CCCC1	42	nt	nt	i	nt
O=C(O)c1ccccc1CN1CCC[C@@H](C(=O)O)C1	48	nt	nt	i	nt
O=C1c2ccccc2-c2c(NCCc3ccccc3)c(=O)[nH]c3cccc1c23	i	nt	nt	65.8	nt
CCSc1nc2ccccc2c(=O)n1C1CCOC(C)(C)C1 (stereo unspecified)	i	i	i	61.1	i
Nc1cc2nc3ccccc3oc-2cc1=O	42	nt	i	i	i
O=C(/C=C/c1ccco1)Nc1cc(Cl)ccc1C(=O)O	i	42	i	i	i
COCCCNc1nc(-c2ccncc2)nc2ccccc12	i	33	i	i	i
COCCn1c(SCCOc2ccccc2)nc2ccccc2c1=O	i	i	i	64.1	i
COc1ccc(-c2cc(C(F)(F)F)n3nc(C(=O)Nc4c(C)n(C)n(-c5ccccc5)c4=O)cc3n2)cc1	i	i	17	i	i

Screening results from PubChem BioAssay.
